Test results as given in PubChem BioAssay (Tox21).
Values joined by “and” are separate entries in the source; they are usually repeats but may differ in a detail not shown here. Identical values can stand only once. Records with an inconclusive call do not appear. Entries that show only a call come without a potency. Unmarked numbers belong to inactive results. Active and inactive are the calls of the source. The call rests on the fitted dose curve; in most records, active means well fitted curve in the direction sought with a large enough effect in the repeat runs; inconclusive means weak or mixed curves; inactive means no such curve, though single readings can be large; an effect the other way counts as inactive or inconclusive.

Assay: qHTS RealTime-Glo MT Cell Viability Assay in HEK293 cells - 16 hour (AID 1224872); further: nearly all actives have a fitted effect of over 50% in size
Details: RealTime-Glo luminescence; series mostly up to 76.8 µM
In short: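 Luminescence generated by NanoLuc from substrate produced by living HEK293 cells served as the viability signal. Each value reflects the reading at its stated time point during continuous 40 h compound exposure at 37 C.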
Potency means the concentration at half of the fitted maximal effect.

| SMILES | Potency |
| --- | --- |
| C=CCOCC1CO1 (centres undefined) | inactive |
| CCCSP(=S)(OCC)Oc1ccc(SC)cc1 (centres undefined) | inactive |
| CCOP(=S)(OCC)Oc1ccc(S(C)=O)cc1 (centres undefined) | inactive |
| C=C(C)C(=O)OCCCCOC(=O)C(=C)C | inactive |
| C=C(Cl)Cl | inactive |
| Clc1ccc(Cl)c(Cl)c1 | inactive |
| NNCCO | inactive |
| O=C(N[C@H]1CN2CCC1CC2)c1ccc2c(c1)OCCO2 | inactive |
| ClCc1ccccc1Cl | inactive |
| Nc1ccccc1C(=O)OCCc1ccccc1 | 24.5 µM (active) |
| O=C=NC1CCCCC1 | inactive |
| c1ccc2c(c1)sc1ccccc12 | inactive |
| N#CC1(N=NC2(C#N)CCCCC2)CCCCC1 | inactive |
| CCC[N+](CCC)(CCC)CCC | inactive |
| Nc1cc(Cl)cc(C(=O)O)c1Cl | inactive |
| C[C@H]1[C@@H]2Cc3ccc(O)cc3[C@@]1(C)CCN2C | inactive |
| CCCCCCCCCCCCN(C)C | inactive |
| CCCCNC(=O)OCC#CI | 19.4 µM (active) and 21.9 µM (active) |
| CC(C)CCCCCCCOC(=O)c1ccccc1C(=O)OCCCCCCCC(C)C | inactive |
| C1CS1 | inactive |

Assay: qHTS RealTime-Glo MT Cell Viability Assay in HepG2 cells - 8 hour (AID 1224873); further: nearly all actives have a fitted effect of over 55% in size
Details: RealTime-Glo luminescence; series mostly up to 76.8 µM
In short: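 Real-time viability: cells seeded at 600 per well together with NanoLuc and cell-permeant prosubstrate, compounds added after 5 h incubation. Luminescence tracked at 0, 8, 16, 24, 32 and 40 h of exposure.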

| SMILES | Potency | viability change, negative = cytotoxic |
| --- | --- | --- |
| CCCCCl | inactive | – |
| CC(C)(C)NCC(O)c1cc(Cl)c(N)c(C(F)(F)F)c1 (centres undefined) | inactive | – |
| O=C(Cc1ccccc1)OCCc1ccccc1 | inactive | – |
| N#CC(C#N)=C(C#N)C#N | inactive | – |
| O=C(O)COc1cc(Cl)c(Cl)cc1Cl | inactive | – |
| CCCC(C)(COC(N)=O)COC(=O)NC(C)C (centres undefined) | inactive | – |
| CN1CC[C@]23c4c5ccc(O)c4O[C@H]2[C@@H](O)C=C[C@H]3[C@H]1C5 | inactive | – |
| CCOP(=S)(S)OCC | inactive | – |
| C=CCc1ccccc1O | inactive | – |
| CC(C)(C)OOC(C)(C)CCC(C)(C)OOC(C)(C)C | inactive | – |
| O=S(=O)(c1ccccc1)c1ccccc1 | inactive | – |
| Nc1c(Br)cc(Br)c2c1C(=O)c1ccccc1C2=O | – | -13.9% [at 15.8 µM] |
| COc1cc(CC(C)N)c(OC)cc1Br (centres undefined) | inactive | – |
| O=C(O)c1ccc(=O)[nH]c1 | inactive | – |
| CCNC(=O)NC(=O)/C(C#N)=N/OC | inactive | – |
| C=CCOCC1CO1 (centres undefined) | inactive | – |
| CCCSP(=S)(OCC)Oc1ccc(SC)cc1 (centres undefined) | inactive | – |
| CCOP(=S)(OCC)Oc1ccc(S(C)=O)cc1 (centres undefined) | inactive | – |
| C=C(C)C(=O)OCCCCOC(=O)C(=C)C | inactive | – |
| C=C(Cl)Cl | inactive | – |

| SMILES | Potency | viability change, negative = cytotoxic |
| --- | --- | --- |
| Clc1ccc(Cl)c(Cl)c1 | inactive | – |
| NNCCO | inactive | – |
| O=C(N[C@H]1CN2CCC1CC2)c1ccc2c(c1)OCCO2 | inactive | – |
| ClCc1ccccc1Cl | inactive | – |
| Nc1ccccc1C(=O)OCCc1ccccc1 | inactive | – |
| O=C=NC1CCCCC1 | inactive | – |
| c1ccc2c(c1)sc1ccccc12 | inactive | – |
| N#CC1(N=NC2(C#N)CCCCC2)CCCCC1 | inactive | – |
| CCOC(C(=O)OCCN(C)C)(c1ccccc1)c1ccccc1 | inactive | – |
| CC1(C)CC(=O)CC(C)(C)N1[O] | inactive | – |
| CCC[N+](CCC)(CCC)CCC | inactive | – |
| Nc1cc(Cl)cc(C(=O)O)c1Cl | inactive | – |
| C[C@H]1[C@@H]2Cc3ccc(O)cc3[C@@]1(C)CCN2C | inactive | – |
| CCCCCCCCCCCCN(C)C | inactive | – |
| CC(C)(C)NCC(O)c1ccccc1Cl (centres undefined) | inactive | – |
| COc1cc(C[C@@H](C)N)c(OC)cc1Br | inactive | – |
| CCCCNC(=O)OCC#CI | 15.4 µM (active) and 12.3 µM (active) | – |
| CC(C)CCCCCCCOC(=O)c1ccccc1C(=O)OCCCCCCCC(C)C | inactive | – |
| C1CS1 | inactive | – |
